# Activity calls are given as the source filed them.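 Rule for the calls, unless noted: active = NADPH fluorescence slope more negative than the mean of all samples by about 3 SD, 99.7% confidence; inactive = the rest.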
# Columns and labels:
# [1] = inhibitors of TNFa-induced NFkB p65 translocation, primary screen, imaging, HUVEC, MLSMR starter and 10KST1 sets (AID 438;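 active = inhibition above 20% together with a positive visual image hit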;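 note: compound added about 3h40 before a 20 min TNFalpha stimulation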;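 for inhibition: signal is the nuclear over cytoplasmic p65 intensity ratio per well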); settings: HUVEC TNFa-induced p65 nuclear translocation; cell count: measured here: nuclei count (cytotoxicity indicator), at 2.08 µM; inhibition: at 2 µM, stronger effect = higher value, 0% TNFa-plus-vehicle, 100% no-TNFa wells
# [2] = reduction of polyQ htt aggregates in cells – imaging, exon1htt(103Q)mCFP cells, high-content imaging, primary screen (AID 483;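 active = visual image review flags a hit and inhibition of aggregation exceeds 20%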;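 note: compound exposure lasted 3 days before fixation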;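 for nuclei count: percent of the per-plate median nuclei count of sample wells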); settings: exon1htt(103Q)mCFP cell line, aggregate imaging, at 2 µM; inhibition of aggregation: stronger effect = higher value; nuclei count: measured here: cell count, toxicity
# [3] = endothelial E-selectin expression blockers – imaging, HUVEC, immunofluorescence, MLSMR starter and 10KST1 sets, primary screen (AID 487;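 active = visually confirmed hit in the image check and inhibition above 20%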;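 for inhibition: signal is fraction of cell area covered by stained E-selectin grains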;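 for nuclei count: 100% = median nuclei count of all wells on the same plate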); settings: HUVEC TNFalpha-induced E-selectin immunofluorescence imaging, at 2 µM; inhibition: stronger effect = higher value; nuclei count: measured here: cell number, toxicity
# [4] = target: Voltage-gated potassium channel subunit beta-2 (Rattus norvegicus) (UniProt P62483); assay: inhibitors of rat Kvbeta2 reductase activity – biochemical, NADPH fluorescence, primary screen (AID 622;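 active = fluorescence slope higher than the sample average by over 3 SD, cut at about -0.22 in these data, passing the limit was not always enough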;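 note: slope of raw intensity against log time taken from 70 to 1610 s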); settings: recombinant KvBeta, 4-cyanobenzaldehyde reduction, at 10 µM, stronger effect = higher value
# Sequence of Voltage-gated potassium channel subunit beta-2 (Rattus norvegicus) (P62483 whole entry, looked up): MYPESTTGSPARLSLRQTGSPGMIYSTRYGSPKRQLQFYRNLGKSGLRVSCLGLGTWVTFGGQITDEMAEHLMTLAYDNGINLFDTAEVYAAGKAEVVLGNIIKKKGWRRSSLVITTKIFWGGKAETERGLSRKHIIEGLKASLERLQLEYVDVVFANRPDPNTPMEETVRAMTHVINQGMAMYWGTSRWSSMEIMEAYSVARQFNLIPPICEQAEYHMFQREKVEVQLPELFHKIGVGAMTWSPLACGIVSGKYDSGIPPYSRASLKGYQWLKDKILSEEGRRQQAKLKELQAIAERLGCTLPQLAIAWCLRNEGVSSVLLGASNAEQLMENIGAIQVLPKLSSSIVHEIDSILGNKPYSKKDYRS
# [5] = target: Voltage-gated potassium channel subunit beta-2 (Rattus norvegicus) (UniProt P62483); assay: enhancers of rat Kvbeta2 NADPH turnover – biochemical, NADPH fluorescence, primary screen (AID 623); settings: Recombinant KvBeta, NADPH fluorescence decrease slope, 10 min; at 10 µM; stronger effect = lower value;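 note: fluorescence intensity change per second fitted from 20 to 320 s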
# [6] = target: Alpha-2C adrenergic receptor (Homo sapiens) (UniProt P18825); assay: compounds altering alpha2C-coupled GIRK flux – cell-based, HEK293 alpha2C/GIRK1/2, thallium flux, primary screen (AID 624;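 active = fluorescence slope after compound addition differing from the mean of all screened samples at 99.7% confidence, in either direction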;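 note: slope of fluorescence ratio to pre-addition baseline per second over 15 to 24 s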); settings: thallium flux BTC fluorescence, at 10 µM, actives lie on both sides
# Sequence of Alpha-2C adrenergic receptor (Homo sapiens) (P18825 whole entry, looked up): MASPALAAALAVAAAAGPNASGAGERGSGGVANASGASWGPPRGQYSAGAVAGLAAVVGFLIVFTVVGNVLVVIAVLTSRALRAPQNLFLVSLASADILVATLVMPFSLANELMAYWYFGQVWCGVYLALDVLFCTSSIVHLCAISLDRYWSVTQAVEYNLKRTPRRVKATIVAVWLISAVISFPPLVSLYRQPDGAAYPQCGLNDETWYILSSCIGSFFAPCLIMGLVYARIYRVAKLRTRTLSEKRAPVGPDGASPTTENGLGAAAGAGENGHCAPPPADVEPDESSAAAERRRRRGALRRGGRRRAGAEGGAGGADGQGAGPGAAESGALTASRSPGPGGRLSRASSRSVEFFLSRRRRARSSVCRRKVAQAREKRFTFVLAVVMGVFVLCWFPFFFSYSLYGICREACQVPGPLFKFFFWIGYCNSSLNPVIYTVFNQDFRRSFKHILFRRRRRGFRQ
# [7] = blockers of RIG-like receptor reporter activation – cell-based, Sendai virus stimulus, luciferase, 10K MLSCN set, TLR/RLR signaling modifier project, primary screen (AID 602276;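 active = inhibition at or above 50% at 10 µM; inactive = inhibition below 50%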;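 note: firefly luciferase from ISG56 promoter only with Renilla not read in this screen; 0% = Sendai virus plus DMSO and 100% = medium plus DMSO without virus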); settings: HEK293 RL24 IRF3 luciferase reporter, at 10 µM, stronger effect = higher value
# [8] = TLR3 IRF3 reporter activation blockers – cell-based, poly I:C stimulus, luciferase, 10K MLSCN set, primary screen (AID 602277;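 active = inhibition of the reporter signal at or above 50%; inactive = inhibition below 50%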); settings: HEK293-TLR3 RL24 IRF3 luciferase reporter, at 10 µM, stronger effect = higher value
Structure (SMILES),cell count [1],inhibition [1],inhibition of aggregation [2],nuclei count [2],inhibition [3],nuclei count [3],fluorescence slope [4],NADPH fluorescence slope [5],slope [6],inhibition [7],inhibition [8]
OC(CNCC1COc2ccccc2O1)COCc1cccs1 (centres undefined),615,0.8% (inactive),-9.6% (inactive),105%,-133% (inactive),131%,-0.568 (inactive),6.2e-06 (inactive),0.00544 (inactive),-3.3% (inactive),2.31% (inactive)
O=C1CCc2cc(S(=O)(=O)N3CCC(C(=O)Nc4nccs4)CC3)ccc2N1,821,3.9% (inactive),-29.1% (inactive),105%,-38.5% (inactive),102%,-0.593 (inactive),-4.4e-05 (inactive),0.00714 (inactive),18.5% (inactive),28.2% (inactive)
Cc1nc2ccc(NC(=O)NCc3ccco3)cc2s1,359,-2.2% (inactive),21.2% (inactive),100%,-15.3% (inactive),82.3%,-0.338 (inactive),5e-06 (inactive),0.00475 (inactive),-22.3% (inactive),-83.4% (inactive)
COCCNC(=O)CN1CCN(C(c2ccccc2)c2ccccc2)CC1,240,-6.6% (inactive),18.2% (inactive),77.7%,-7.5% (inactive),86.9%,-0.556 (inactive),-4.9e-05 (inactive),0.00771 (inactive),-12.4% (inactive),-6.81% (inactive)
OC(COc1ccc2ccccc2c1)CN1CCOCC1 (centres undefined),780,4.7% (inactive),3.4% (inactive),83%,-44.7% (inactive),95.6%,-0.441 (inactive),-8.9e-05 (inactive),0.00562 (inactive),3.23% (inactive),11.9% (inactive)
Cc1ccc(Cl)cc1N1CCN(C(=O)C2CCCN(S(=O)(=O)c3cnc[nH]3)C2)CC1 (centres undefined),563,10.1% (inactive),-1.2% (inactive),102%,-74.4% (inactive),126%,-0.532 (inactive),-2.9e-05 (inactive),0.00714 (inactive),-6.79% (inactive),3.89% (inactive)
CCN(CC)S(=O)(=O)c1ccc(Br)c(OC)c1,374,4.5% (inactive),-7.1% (inactive),100%,-15.1% (inactive),107%,-0.371 (inactive),-5.2e-05 (inactive),0.00493 (inactive),18.3% (inactive),34.5% (inactive)
CC(=O)Nc1ccc(S(=O)(=O)NCc2cn3c(C)csc3n2)cc1,531,-7.6% (inactive),-8.4% (inactive),104%,-29.8% (inactive),84.3%,-0.588 (inactive),-3.6e-05 (inactive),0.00529 (inactive),1.88% (inactive),8.5% (inactive)
O=c1[nH]c(N2CCc3ccccc32)nc2c1CCCC2,309,1.1% (inactive),11% (inactive),68.4%,14.7% (inactive),82.4%,-0.507 (inactive),-4.2e-05 (inactive),0.0041 (inactive),6.82% (inactive),-14.4% (inactive)
CCOC(=O)N1CCC(NC(=O)Cn2c3c(c(-c4ccccc4Cl)cc2=O)CCC3)CC1,528,-3.3% (inactive),4.5% (inactive),98.3%,-105% (inactive),120%,-0.54 (inactive),-2.2e-05 (inactive),0.00573 (inactive),9.23% (inactive),30.1% (inactive)
Cc1ccc2[nH]c3c(c2c1)CCc1cn[nH]c1-3,410,5.1% (inactive),-4.7% (inactive),71.7%,27.4% (inactive),105%,-0.481 (inactive),-1.8e-05 (inactive),0.00393 (inactive),-22.4% (inactive),-73.4% (inactive)
CCN1C(=O)c2cccc3c(NC(=O)c4ccc(S(=O)(=O)N(C)C)cc4)ccc1c23,323,-7.9% (inactive),-2.1% (inactive),109%,-23.9% (inactive),111%,-0.319 (inactive),-4.5e-05 (inactive),0.0056 (inactive),23.8% (inactive),30.8% (inactive)
C/C(N)=C(/C#N)C(=O)COC(=O)CCSc1ccccc1,422,3.1% (inactive),7.6% (inactive),117%,-20.4% (inactive),107%,-0.464 (inactive),-6.7e-05 (inactive),0.00505 (inactive),13.7% (inactive),-9.84% (inactive)
COc1ccc(C(=O)N(CCCO)Cc2cc3c(C)ccc(C)c3[nH]c2=O)cc1OC,647,-3% (inactive),12.4% (inactive),91.4%,19.2% (inactive),86.7%,-0.389 (inactive),-0.00013 (inactive),0.00636 (inactive),8.26% (inactive),19% (inactive)
